Assay results: paper PMC5540273 (PLoS ONE, 2017)

Assays:
[1] = system: CDKL3
[2] = system: CDKL1
[3] = system: CIT
[4] = system: CDKL2
[5] = system: CHEK1
[6] = system: CDKL5
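Further: kd values determined as follow-up on hits from a single-replicate KINOMEscan panel screen.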

CS(=O)(=O)CCNCc1nc(-c2ccc3ncnc(Nc4ccc5c(cnn5Cc5ccccc5)c4)c3c2)cs1.Cl.Cl [GW569716]
Kd [1]: > 10 µM

Cc1ccc(NC(=O)Nc2ccc(Cl)c(C(F)(F)F)c2)cc1-c1ccc(C(=O)Nc2ccncc2)cc1 [GSK1398470]
Kd [2]: > 10 µM | Kd [3]: 0.38 µM

COC(=O)c1cccc(NC(=O)NC2CCN(c3ccnc(Nc4ccc(F)cc4)n3)C2)c1 (stereo not drawn) [GSK1379725]
Kd [4]: 0.68 µM

COc1ccc(Nc2nccc(-c3ccc(NC(=O)c4cc5cc(F)ccc5[nH]4)cc3)n2)cc1 [GSK1229496]
Kd [5]: > 10 µM

O=C(Nc1n[nH]c2cc(-c3ccsc3)ccc12)C1CC1 [SB-732932]
Kd [4]: 0.1 µM

Cn1cncc1C(=O)NC1CCN(c2ccnc(Nc3ccc(F)cc3)n2)C1 (stereo not drawn) [GSK1379717]
Kd [2]: > 10 µM | Kd [1]: > 10 µM

Cc1c(Cn2c(C)c(C)n3c(=O)cc(N4CCOCC4)nc23)cccc1C(F)(F)F [GSK2328680]
Kd [2]: > 10 µM

COc1ccc(Nc2nccc(N3CCC(NC(=O)c4cc5ccccc5s4)C3)n2)cc1 (stereo not drawn) [GSK1379738]
Kd [5]: > 10 µM

CNC(=O)c1ccc(C)c(-n2c(C)cc(OCc3ccc(F)cc3F)c(Br)c2=O)c1
Kd [2]: > 10 µM

O=C(Nc1n[nH]c2nc(-c3cccs3)c(Br)cc12)C1CC1 [SB-735297]
Kd [4]: 0.14 µM

Cc1ccccc1-c1cc(-c2c[nH]nc2-c2ccccn2)ccn1 [GW680061]
Kd [5]: > 10 µM

COc1ccc(Nc2nccc(N3CCC(NC(=O)C(C)c4ccc(Cl)cc4)C3)n2)cc1 (stereo not drawn) [GSK1379735]
Kd [2]: > 10 µM

NS(=O)(=O)c1cccc(N/C=C2\C(=O)Nc3ccc(S(=O)(=O)Cc4c(Cl)cccc4Cl)cc32)c1 [GSK398099]
Kd [2]: > 10 µM

O=C(Nc1n[nH]c2nc(-c3ccco3)c(Br)cc12)C1CCN(Cc2ccccc2)C1.O=C(O)[C@H](O)[C@@H](O)C(=O)O (stereo not drawn) [SB-742034]
Kd [6]: 1.1 µM

Cn1cnc2c(N)ncnc21 [SKF-97623]
Kd [2]: > 10 µM

COc1cccc(C2=C(Nc3cc(Cl)c(O)c(Cl)c3)C(=O)NC2=O)c1 [SB-390767]
Kd [5]: > 10 µM

O=C(Nc1n[nH]c2nc(-c3cccs3)c(Br)cc12)C1CCCC1 [SB-743341]
Kd [4]: 0.33 µM

FC(F)(F)c1ccccc1-c1cc(-c2c[nH]nc2-c2ccccn2)ccn1 [GW679396]
Kd [5]: > 10 µM

CS(=O)(=O)CCNCc1nc(-c2ccc3ncnc(Nc4ccc(OCc5ccccc5)c(Cl)c4)c3c2)cs1.Cl [GW582764]
Kd [5]: > 10 µM

COc1ccc(Nc2nccc(N3CCC(NC(=O)C(C)c4ccc(Cl)cc4)CC3)n2)cc1 (stereo not drawn) [GSK1379812]
Kd [6]: > 10 µM

COC(=O)C(Cc1ccccc1)NC(=O)NC1CCN(c2ccnc(Nc3ccc(F)cc3)n2)C1 (stereo not drawn) [GSK1379714]
Kd [5]: > 10 µM

Cn1cncc1-c1cc2c(Nc3ccc(OCc4ccccc4)cc3)ncnc2cn1 [GW281179]
Kd [2]: > 10 µM
